Laboratory results from PubChem BioAssay (NCI).
Where “and” joins values, the source holds several entries; their conditions need not be identical. Identical values can stand only once. This is part of a sample that, as a whole, favours compounds with a hit. Of some 83,000 tested, about 20% had one in any assay.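 Interpretation: 100, growth as untreated; towards 0, rising growth inhibition; 0, no net growth; 0 to -100, cell death. Compounds scoring below 10 were considered active.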 Calls of active or inactive are those of the source.

Key:
Assay in all cases: NCI-60 one-dose screen, 48 h (100 = growth as untreated, 0 = no growth, -100 = all killed)
Details in all cases: 10 µM unless noted
UACC-62 melanoma = system: UACC-62 melanoma
HCT-15 colon = system: HCT-15 colon
HT29 colon = system: HT29 colon
SNB-19 CNS = system: SNB-19 CNS
U251 CNS = system: U251 CNS
PC-3 prostate = system: PC-3 prostate
SK-MEL-5 melanoma = system: SK-MEL-5 melanoma
LOX IMVI melanoma = system: LOX IMVI melanoma
SK-MEL-28 melanoma = system: SK-MEL-28 melanoma
SNB-75 CNS = system: SNB-75 CNS

## COC(=O)C1CCC(=O)N1CN(C(C)=O)c1cccc(O)c1 (stereo not drawn)
UACC-62 melanoma
  growth: 74.6% [100 µM] (inactive) and 102% [100 µM] (inactive)

## Cc1cc(N(CCC#N)CCC#N)ccc1/C=N/NC(=O)c1cc(Cl)ccc1O
UACC-62 melanoma
  growth: 46.2% [100 µM] (inactive) and 8.92% [100 µM] (active)

## CCN(CC)C(=O)c1cccnc1
HCT-15 colon
  growth: 106% (inactive)
HT29 colon
  growth: 103% (inactive)
SNB-19 CNS
  growth: 105% (inactive)
U251 CNS
  growth: 96.2% (inactive)
PC-3 prostate
  growth: 100% (inactive)
SK-MEL-5 melanoma
  growth: 103% (inactive)
UACC-62 melanoma
  growth: 105% (inactive)
LOX IMVI melanoma
  growth: 100% (inactive)
SK-MEL-28 melanoma
  growth: 111% (inactive)

## O=C1c2ccccc2-c2c1c1ccccc1c(=O)n2CCO
UACC-62 melanoma
  growth: -21.8% [100 µM] (active) and -78.7% [100 µM] (active)

## Cc1ccc(/C=N/Nc2nncc3ccccc23)s1
UACC-62 melanoma
  growth: 6.4% [100 µM] (active) and 1.47% [100 µM] (active)

## Cc1coc2c1C(OC(=O)C(C)C)C1(C)C(C)CCC(O)C1C2=O (stereo not drawn)
UACC-62 melanoma
  growth: 39% [100 µM] (inactive) and 18.7% [100 µM] (inactive)

## O=[N+]([O-])c1ccc(Oc2ccccc2)cc1
HCT-15 colon
  growth: 123% (inactive) and 104% (inactive)
HT29 colon
  growth: 113% (inactive) and 103% (inactive)
SNB-19 CNS
  growth: 97% (inactive) and 114% (inactive)
U251 CNS
  growth: 102% (inactive) and 105% (inactive)
PC-3 prostate
  growth: 81.9% (inactive) and 88.4% (inactive)
SK-MEL-5 melanoma
  growth: 109% (inactive) and 108% (inactive)
UACC-62 melanoma
  growth: 107% (inactive) and 106% (inactive)
LOX IMVI melanoma
  growth: 95.3% (inactive) and 99.3% (inactive)
SK-MEL-28 melanoma
  growth: 108% (inactive)

## Nc1ccc2ccc(N)cc2c1
HCT-15 colon
  growth: 74.4% (inactive)
HT29 colon
  growth: 94.2% (inactive)
SNB-19 CNS
  growth: 96.1% (inactive)
PC-3 prostate
  growth: 60.3% (inactive)
SK-MEL-5 melanoma
  growth: 83% (inactive)
UACC-62 melanoma
  growth: 80.7% (inactive)
LOX IMVI melanoma
  growth: 65.1% (inactive)
SK-MEL-28 melanoma
  growth: 92.1% (inactive)

## CC1CC(=O)N(N(C)C)C2(C#N)C(=O)N=C(N)C12C#N (stereo not drawn)
UACC-62 melanoma
  growth: -84.2% [100 µM] (active) and -92.9% [100 µM] (active)

## COc1ccc(S(=O)(=O)N2CCOCC2)cc1NC(=O)c1[nH]c(C)c2c1CCCCC2=O
HCT-15 colon
  growth: 104% (inactive) and 26.9% (inactive)
HT29 colon
  growth: 112% (inactive) and 31.7% (inactive)
SNB-19 CNS
  growth: 98.7% (inactive) and 64.1% (inactive)
U251 CNS
  growth: 97.9% (inactive) and 63.2% (inactive)
PC-3 prostate
  growth: 46.4% (inactive)
SK-MEL-5 melanoma
  growth: 97.8% (inactive) and 70.9% (inactive)
UACC-62 melanoma
  growth: 98.2% (inactive) and 33.3% (inactive)
LOX IMVI melanoma
  growth: 98.6% (inactive) and 23.5% (inactive)
SK-MEL-28 melanoma
  growth: 101% (inactive) and 62.5% (inactive)

## N=C1N=C(N)CS1
HT29 colon
  growth: 105% (inactive)
SNB-75 CNS
  growth: 92.1% (inactive)
SNB-19 CNS
  growth: 104% (inactive)
PC-3 prostate
  growth: 101% (inactive)
SK-MEL-5 melanoma
  growth: 98.4% (inactive)
UACC-62 melanoma
  growth: 100% (inactive)
LOX IMVI melanoma
  growth: 107% (inactive)
SK-MEL-28 melanoma
  growth: 109% (inactive)

## CC(O)(CC(=O)CC(=O)c1ccccc1)c1ccccc1 (stereo not drawn)
HCT-15 colon
  growth: 70.2% (inactive) and 69.4% (inactive)
HT29 colon
  growth: 105% (inactive) and 111% (inactive)
SNB-19 CNS
  growth: 95.8% (inactive) and 99.9% (inactive)
U251 CNS
  growth: 89.2% (inactive) and 84.3% (inactive)
PC-3 prostate
  growth: 80.9% (inactive)
SK-MEL-5 melanoma
  growth: 98.6% (inactive) and 93.6% (inactive)
UACC-62 melanoma
  growth: 101% (inactive) and 87.9% (inactive)
LOX IMVI melanoma
  growth: 110% (inactive) and 82.3% (inactive)
SK-MEL-28 melanoma
  growth: 99.4% (inactive) and 123% (inactive)

## Fc1ccc(Nc2nc(Cl)c3[nH]cnc3n2)cc1Cl
UACC-62 melanoma
  growth: 68% [100 µM] (inactive) and 34.7% [100 µM] (inactive)

## Cc1ccc(NCSc2ccc(Cl)cc2)cc1
HCT-15 colon
  growth: 77.1% (inactive) and 90.7% (inactive)
HT29 colon
  growth: 79.4% (inactive) and 75.7% (inactive)
SNB-19 CNS
  growth: 89.3% (inactive) and 90% (inactive)
U251 CNS
  growth: 71.4% (inactive) and 79.1% (inactive)
PC-3 prostate
  growth: 66.8% (inactive) and 62.3% (inactive)
SK-MEL-5 melanoma
  growth: 86.5% (inactive) and 102% (inactive)
UACC-62 melanoma
  growth: 82.3% (inactive) and 85% (inactive)
LOX IMVI melanoma
  growth: 88.6% (inactive) and 95.2% (inactive)
SK-MEL-28 melanoma
  growth: 86.9% (inactive) and 94.3% (inactive)
